# Experimental data reported in PubChem BioAssay (NCI).
# “And” between values parts separate entries of the source, which are not always exact repeats. Equal values may be shown once. Compounds without any hit were thinned out: in the full panel of roughly 79,000, 15% have a hit. Unmarked numbers belong to inactive results. The source made the active and inactive calls. Cut-off read from the data, not from the text of the source: active = growth inhibition above about 70%; inactive = the rest.
# Assays:
# [1] = NCI Yeast Anticancer Drug Screen. Data for the rad50 strain (AID 155);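 note: 0% = growth of vehicle-only cultures of the same strain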; settings: S. cerevisiae rad50 strain growth inhibition; at 50.0 µM; hits give high values
# Procedure, shortened: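 Inhibition values express reduced yeast growth in compound-treated cultures relative to vehicle-treated controls.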
# [2] = NCI Yeast Anticancer Drug Screen. Data for the mec2-1 strain (AID 157); settings: S. cerevisiae mec2-1 strain, at 50.0 µM, hits give high values
# Procedure, shortened: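 Mutant yeast (mec2-1) grown with compound; growth inhibition relative to vehicle control reported.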
# [3] = NCI Yeast Anticancer Drug Screen. Data for the sgs1 mgt1 strain (AID 161);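 note: 0% = growth of cultures given vehicle only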; settings: S. cerevisiae sgs1 mgt1 strain, at 50.0 µM, hits give high values
# Procedure, shortened: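 Growth of a repair-deficient yeast mutant was monitored after compound treatment and expressed as inhibition relative to vehicle-treated cultures.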
# [4] = NCI Yeast Anticancer Drug Screen. Data for the cln2 rad14 strain (AID 165);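 note: 0% = growth equal to vehicle treated cultures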; settings: S. cerevisiae cln2 rad14 strain, at 50.0 µM, hits give high values
# Procedure, shortened: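 Readout is yeast growth inhibition versus vehicle-treated controls, using a strain with cln2 and rad14 alterations exposed to compound.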
# [5] = NCI Yeast Anticancer Drug Screen. Data for the bub3 strain (AID 167); settings: S. cerevisiae bub3 mutant strain, at 50.0 µM, hits give high values
# Procedure, shortened: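 Steps: expose the mutant yeast strain to compound; grow alongside vehicle-treated cultures; measure growth; express inhibition against the vehicle cultures.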
# [6] = NCI Yeast Anticancer Drug Screen. Data for the mlh1 rad18 strain (AID 175); settings: S. cerevisiae mlh1 rad18 strain growth inhibition; at 50.0 µM; hits give high values
# Procedure, shortened: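 Genetically defined yeast (DNA repair-deficient) exposed to compounds; growth inhibition determined relative to vehicle.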
Structure (SMILES),growth inhibition [1],growth inhibition [2],growth inhibition [3],growth inhibition [4],growth inhibition [5],growth inhibition [6]
O=C(O)CN1C(=O)CN=C(c2ccccn2)c2cc(Cl)ccc21,-5.45%,-8.6%,-23.8%,-50.6%,-15.3%,-17%
C1=C\CCC2SC2CC/1 (stereo not drawn),2.1%,-16.9%,-5.95%,-14.6%,12.4%,-7.5%
CCCCC1(CCS)C(=O)NC(=O)NC1=O,-5.55%,-11.8%,-4.75%,-10.1%,-4.05%,-17.1%
CC(=O)SCCC(NC(=S)Nc1ccccc1)P(=O)(Oc1ccccc1)Oc1ccccc1 (stereo not drawn),-17.9%,10.3%,8.35%,-11.9%,-7.1%,-10.3%
C/C=C(\C)C(=O)N[C@@H](c1ccccc1)[C@@H](O)C(=O)OC1C[C@@]2(O)[C@@H](OC(=O)c3ccccc3)[C@@H]3[C@]4(OC(C)=O)CO[C@@H]4C[C@H](O)[C@@]3(C)C(=O)[C@H](OC(C)=O)C(=C1C)C2(C)C (stereo partly drawn),34.1%,13.6%,13.8%,16.9%,21.4%,29.9%
O=C(CCN1CC2CCC(CC2)C1)c1cccs1,-15.8%,-21.9%,-16.4%,-13.9%,-45.8%,-28.8%
CC(Cl)CN(CC(C)Cl)c1ccc(-c2ccccc2)cc1 (stereo not drawn),5.25%,-13.8%,12.7%,18%,-5%,-30.9%
CC(=O)CC(C)=O.CC(=O)CC(C)=O.CC(=O)CC(C)=O.[Cr],20.2%,-8.3%,1.05%,-27.7%,4.3%,13.2%
CN(C)P1(=S)NCC(C(C)(C)C)CO1 (stereo not drawn),10.2%,-40.1%,-10.9%,11.2%,18.5%,-43.4%
O=C(O)CP(=O)(O)O,-19% and 6.2%,-8.25% and 10%,-21.1% and 1.75%,-2.2% and -19.4%,-27.1% and 5.75%,1.2% and -2.65%
Nc1nc(N)[nH]c(=O)n1,-20.1%,-12.5%,-39%,-29.4%,-36.4%,-40%
CCOC(OCC)c1ccc(N(C)C)cc1.[C-]#[O+].[C-]#[O+].[C-]#[O+].[Cr],-8.25%,-30.2%,37.8%,-4.5%,-8.3%,4.6%
N#CCc1ccc(Br)cc1,0.2%,0.8%,5.65%,-16.9%,-14.9%,5.8%
CCC(Br)C(=O)O (stereo not drawn),26.6%,-4.3%,-0.3%,-22.5%,24.4%,24.8%
O=P(O)(O)C(O)c1ccccc1 (stereo not drawn),-20.1%,-31.9%,-15.4%,-1.9%,-19.2%,17.6%
COc1ccc(N2CC=C(c3ccccc3)OP2(=O)N2CC2)cc1 (stereo not drawn),-20.4%,25.9%,5.9%,18.2%,0.95%,-7.7%
COC(=O)Cc1ccccc1,-4.4%,15.1%,-31.8%,5.9%,-50.5%,-19.5%
CN(C)P(=S)(N(C)C)N1CCOCC1,-7.6%,-13.3%,6.55%,-16.8%,-28.3%,-9%
CCN(CCCl)c1cccc(NC(=O)c2ccc(C(=O)Nc3cccc(CN(C)C)c3)cc2)c1,5.55%,-6.3%,20.5%,-1.95%,-14.4%,26.3%

Structure (SMILES),growth inhibition [1],growth inhibition [2],growth inhibition [3],growth inhibition [4],growth inhibition [5],growth inhibition [6]
Cc1nc2cccc(F)c2c(=O)n1-c1nnc(C2CC2)s1,-28.6%,-23.5%,-20.2%,13.5%,-41.2%,-9.05%
N.N.N.N.O=C([O-])C(=O)O.O=C([O-])C(=O)[O-].[Co+3],-2.9%,1.5%,-10.6%,13.6%,11.9%,-11.6%
O=C=Nc1ccccc1Cl,12.5%,3.1%,-1.15%,5.45%,4.2%,5.15%
C=CCc1cc(C=C(C#N)C#N)cc(OC)c1O,-0.15%,-2.85%,10.7%,23.1%,9.05%,11.7%
CCCCCCNCCc1cnc[nH]1,12.8%,3.1%,15%,17.5%,2.75%,-68.7%
CN1CC=C(OP(=O)(NCc2ccccc2)N(CCCl)CCCl)CC1 (stereo not drawn),-6.25%,-12.8%,0.9%,-3.1%,-17.4%,-34%
CCOC(=O)C(C)Br (stereo not drawn),15%,5.3%,28.3%,-24.7%,44.6%,-8.2%
O=[As](O)(O)c1ccccc1Cl,14.1%,-13.4%,-32.1%,4.55%,3.2%,16.6%
[Br][Hg][CH]1CCC2CCCC1O2 (stereo not drawn),99.5% (active),99.2% (active),99.5% (active),99% (active),99.3% (active),99.5% (active)
CC(C)CCN(CCC(C)C)CC(O)c1ccc(Br)cc1 (stereo not drawn),5.1%,-13.1%,6.1%,-47.5%,-15.6%,0.35%
Cc1cccc(N)c1,6.5%,-6.75%,1.35%,5.65%,14.2%,10.4%
NC(=O)COc1ccc([As]=O)cc1 (stereo not drawn),-1.9%,-14.9%,-11.9%,-48.8%,-33.3%,-15.8%
CCN1C(=O)C(=C/C=C/c2ccc(OC)cc2)C(=O)N(CC)C1=S,37.4%,10.8%,46.4%,11.8%,13.8%,36.7%
CN(C)C(=O)Oc1c(-c2ccccc2)c(=O)n2c3ccccc3n3c(=O)n(C)c(=O)c1c23,21.8%,23.4%,-0.9%,17.1%,11.7%,19.8%
CCOP(=O)(NC12CC3CC(CC(C3)C1)C2)OCC,-1.5%,8.2%,-7.5%,5.25%,19.6%,-18.2%
CCC1(CC(C)O)C(=O)NC(=O)NC1=O (stereo not drawn),6.9%,-2.45%,-20%,-37.7%,-0.65%,-23.1%
c1ccc(C2=NCN3CC23c2ccccc2)cc1 (stereo not drawn),-3.6%,2.2%,14.4%,13.4%,-48.8%,3.45%
ClCc1ccco1,0.35%,2.4%,10.6%,-11.4%,23.6%,36.2%
CCN(CCCl)CCCCCNc1c2ccccc2nc2ccc(OC)cc12,84.5% (active),84.5% (active),83% (active),84.3% (active),78.8% (active),76% (active)
